Laboratory results published in the supplement of paper PMC11001985.
Unmarked numbers belong to inactive results.

Compound: C#CCNC(=O)CCSSCCC(=O)NCCc1ccc(C=O)c(C=O)c1
Experiment: lysine labeling ratio R10:1 (500 µM / 50 µM probe), SILAC-ABPP in living cells; higher = lower intrinsic lysine reactivity toward the probe, active = 2 or less
Settings: HeLa; probe concentrations 500 vs 50 µM
Summary of the method: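 Measurements came from LC-MS/MS on a TIMS-TOF Pro of mixed SILAC light and heavy HeLa lysates after click to biotin-azide, trypsin digestion, neutravidin capture, DTT release and alkylation. Before lysis, the living cells sat in PBS at room temperature with 50 µM or 500 µM of an alkyne-tagged, disulfide-linked lysine probe, and labels were swapped forward and reverse. R per lysine is the median across both swap directions of the filtered median high-probe/low-probe MS1 peptide ratio. The cap is 20.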

UniProt Q00839, sequence (Q00839 whole entry): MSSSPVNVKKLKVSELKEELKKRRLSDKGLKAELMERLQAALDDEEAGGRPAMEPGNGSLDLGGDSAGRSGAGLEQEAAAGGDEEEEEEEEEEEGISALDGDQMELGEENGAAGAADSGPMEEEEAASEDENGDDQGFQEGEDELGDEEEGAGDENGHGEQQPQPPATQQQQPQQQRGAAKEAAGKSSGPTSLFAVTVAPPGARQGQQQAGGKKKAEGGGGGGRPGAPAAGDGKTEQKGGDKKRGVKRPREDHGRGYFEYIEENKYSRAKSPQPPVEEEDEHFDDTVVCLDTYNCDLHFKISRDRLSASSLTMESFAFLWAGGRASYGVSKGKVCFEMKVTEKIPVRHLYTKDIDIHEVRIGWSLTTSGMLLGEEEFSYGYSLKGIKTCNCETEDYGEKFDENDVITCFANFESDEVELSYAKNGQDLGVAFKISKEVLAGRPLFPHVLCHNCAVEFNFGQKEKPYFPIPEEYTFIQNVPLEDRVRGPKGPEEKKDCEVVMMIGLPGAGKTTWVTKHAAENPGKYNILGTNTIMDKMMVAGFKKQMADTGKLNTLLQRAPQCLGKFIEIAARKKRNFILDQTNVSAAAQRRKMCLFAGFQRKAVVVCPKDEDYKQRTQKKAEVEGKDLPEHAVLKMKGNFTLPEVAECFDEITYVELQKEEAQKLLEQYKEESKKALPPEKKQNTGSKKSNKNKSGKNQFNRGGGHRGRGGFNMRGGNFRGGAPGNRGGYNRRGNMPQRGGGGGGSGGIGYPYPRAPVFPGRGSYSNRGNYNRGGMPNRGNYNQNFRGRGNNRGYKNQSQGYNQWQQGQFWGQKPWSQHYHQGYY
UniProt P02751, sequence (P02751 whole entry): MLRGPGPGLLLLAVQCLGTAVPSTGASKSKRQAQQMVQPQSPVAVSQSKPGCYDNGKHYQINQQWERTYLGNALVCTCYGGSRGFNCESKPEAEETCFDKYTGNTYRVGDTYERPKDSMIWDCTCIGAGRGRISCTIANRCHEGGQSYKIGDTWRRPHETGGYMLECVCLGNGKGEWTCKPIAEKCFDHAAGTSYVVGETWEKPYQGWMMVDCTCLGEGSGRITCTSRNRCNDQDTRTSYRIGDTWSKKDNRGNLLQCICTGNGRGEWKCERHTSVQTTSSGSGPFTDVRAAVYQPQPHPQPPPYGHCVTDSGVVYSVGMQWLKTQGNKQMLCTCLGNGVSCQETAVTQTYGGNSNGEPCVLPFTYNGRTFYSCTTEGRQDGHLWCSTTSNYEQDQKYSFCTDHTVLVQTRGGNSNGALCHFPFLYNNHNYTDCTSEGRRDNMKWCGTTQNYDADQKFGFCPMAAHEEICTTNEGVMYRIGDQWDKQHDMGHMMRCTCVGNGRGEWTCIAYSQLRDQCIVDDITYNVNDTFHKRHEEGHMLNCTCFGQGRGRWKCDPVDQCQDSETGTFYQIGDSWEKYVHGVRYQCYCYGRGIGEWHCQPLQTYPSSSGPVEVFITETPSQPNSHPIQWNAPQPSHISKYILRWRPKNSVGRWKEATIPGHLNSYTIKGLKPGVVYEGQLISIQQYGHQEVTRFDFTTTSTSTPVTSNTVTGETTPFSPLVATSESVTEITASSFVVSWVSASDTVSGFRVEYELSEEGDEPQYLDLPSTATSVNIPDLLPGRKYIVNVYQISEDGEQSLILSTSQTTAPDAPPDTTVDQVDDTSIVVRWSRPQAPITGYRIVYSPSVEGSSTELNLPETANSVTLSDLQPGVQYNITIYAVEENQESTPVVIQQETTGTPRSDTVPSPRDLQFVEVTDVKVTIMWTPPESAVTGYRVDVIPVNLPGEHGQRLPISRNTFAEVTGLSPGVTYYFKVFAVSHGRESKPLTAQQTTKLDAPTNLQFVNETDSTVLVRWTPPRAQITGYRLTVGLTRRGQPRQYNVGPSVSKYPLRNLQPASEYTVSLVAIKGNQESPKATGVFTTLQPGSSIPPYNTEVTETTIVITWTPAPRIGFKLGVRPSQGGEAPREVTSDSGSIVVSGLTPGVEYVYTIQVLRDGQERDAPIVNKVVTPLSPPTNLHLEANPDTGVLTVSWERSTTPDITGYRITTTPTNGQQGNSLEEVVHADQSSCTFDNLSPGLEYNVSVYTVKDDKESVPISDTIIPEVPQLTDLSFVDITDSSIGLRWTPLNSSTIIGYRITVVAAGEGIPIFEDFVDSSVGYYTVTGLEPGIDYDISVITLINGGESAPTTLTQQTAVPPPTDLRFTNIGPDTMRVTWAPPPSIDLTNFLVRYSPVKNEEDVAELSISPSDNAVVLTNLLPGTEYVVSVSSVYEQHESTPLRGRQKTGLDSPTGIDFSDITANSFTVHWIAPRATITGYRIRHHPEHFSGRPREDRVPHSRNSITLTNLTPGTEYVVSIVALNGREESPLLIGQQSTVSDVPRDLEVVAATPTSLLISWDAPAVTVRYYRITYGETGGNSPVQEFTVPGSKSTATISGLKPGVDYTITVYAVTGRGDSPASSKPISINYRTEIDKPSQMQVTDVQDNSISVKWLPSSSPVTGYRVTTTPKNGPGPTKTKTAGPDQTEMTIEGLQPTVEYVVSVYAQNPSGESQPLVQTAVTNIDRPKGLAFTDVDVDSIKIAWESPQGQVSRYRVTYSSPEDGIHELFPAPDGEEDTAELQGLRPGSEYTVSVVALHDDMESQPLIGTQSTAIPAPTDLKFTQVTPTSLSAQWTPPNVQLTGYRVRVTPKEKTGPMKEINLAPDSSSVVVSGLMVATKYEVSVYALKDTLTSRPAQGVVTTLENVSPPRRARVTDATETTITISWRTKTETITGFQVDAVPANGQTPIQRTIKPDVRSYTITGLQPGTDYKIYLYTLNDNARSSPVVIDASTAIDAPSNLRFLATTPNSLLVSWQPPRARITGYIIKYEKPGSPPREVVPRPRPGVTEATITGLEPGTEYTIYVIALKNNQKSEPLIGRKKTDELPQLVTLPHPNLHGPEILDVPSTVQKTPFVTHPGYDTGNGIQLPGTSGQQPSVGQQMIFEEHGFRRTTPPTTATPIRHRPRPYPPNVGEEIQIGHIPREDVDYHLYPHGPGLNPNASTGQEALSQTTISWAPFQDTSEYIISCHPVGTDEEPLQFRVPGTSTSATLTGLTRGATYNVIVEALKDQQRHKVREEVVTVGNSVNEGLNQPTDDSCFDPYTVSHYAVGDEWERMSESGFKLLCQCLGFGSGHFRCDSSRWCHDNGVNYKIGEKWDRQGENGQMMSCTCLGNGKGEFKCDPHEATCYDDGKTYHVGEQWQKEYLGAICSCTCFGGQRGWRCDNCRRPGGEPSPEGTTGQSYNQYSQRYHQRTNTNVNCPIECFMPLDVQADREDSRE
UniProt P05362, sequence (P05362 whole entry): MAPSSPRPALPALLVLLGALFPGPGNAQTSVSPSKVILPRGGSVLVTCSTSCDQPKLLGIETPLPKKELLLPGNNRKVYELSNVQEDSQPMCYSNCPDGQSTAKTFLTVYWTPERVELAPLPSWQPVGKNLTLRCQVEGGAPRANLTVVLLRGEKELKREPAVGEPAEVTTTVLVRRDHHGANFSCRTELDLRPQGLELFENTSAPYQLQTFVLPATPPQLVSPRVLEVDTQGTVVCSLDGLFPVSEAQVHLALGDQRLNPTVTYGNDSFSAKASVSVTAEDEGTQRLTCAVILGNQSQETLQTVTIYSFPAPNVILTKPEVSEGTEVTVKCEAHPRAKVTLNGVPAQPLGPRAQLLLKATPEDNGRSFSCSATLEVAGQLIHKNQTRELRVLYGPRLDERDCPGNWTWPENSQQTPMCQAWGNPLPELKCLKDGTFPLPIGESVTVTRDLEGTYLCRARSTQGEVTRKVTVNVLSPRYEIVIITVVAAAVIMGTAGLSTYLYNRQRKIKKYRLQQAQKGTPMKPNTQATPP
UniProt P50991, sequence (P50991 whole entry): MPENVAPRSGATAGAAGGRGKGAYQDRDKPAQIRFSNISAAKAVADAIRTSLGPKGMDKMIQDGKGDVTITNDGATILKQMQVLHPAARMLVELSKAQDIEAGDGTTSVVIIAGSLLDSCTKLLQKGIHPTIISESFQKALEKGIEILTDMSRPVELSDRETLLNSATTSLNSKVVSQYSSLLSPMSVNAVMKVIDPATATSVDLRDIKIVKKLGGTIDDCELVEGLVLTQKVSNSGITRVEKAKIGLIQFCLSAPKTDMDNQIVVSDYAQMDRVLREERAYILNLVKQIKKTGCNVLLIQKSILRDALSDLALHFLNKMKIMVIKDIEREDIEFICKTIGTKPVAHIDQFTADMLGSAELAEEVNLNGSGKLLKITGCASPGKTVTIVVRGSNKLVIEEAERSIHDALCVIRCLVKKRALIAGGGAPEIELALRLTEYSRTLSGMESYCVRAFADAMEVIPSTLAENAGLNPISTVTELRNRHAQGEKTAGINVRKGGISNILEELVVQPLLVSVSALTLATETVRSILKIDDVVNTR
UniProt P68371, sequence (P68371 whole entry): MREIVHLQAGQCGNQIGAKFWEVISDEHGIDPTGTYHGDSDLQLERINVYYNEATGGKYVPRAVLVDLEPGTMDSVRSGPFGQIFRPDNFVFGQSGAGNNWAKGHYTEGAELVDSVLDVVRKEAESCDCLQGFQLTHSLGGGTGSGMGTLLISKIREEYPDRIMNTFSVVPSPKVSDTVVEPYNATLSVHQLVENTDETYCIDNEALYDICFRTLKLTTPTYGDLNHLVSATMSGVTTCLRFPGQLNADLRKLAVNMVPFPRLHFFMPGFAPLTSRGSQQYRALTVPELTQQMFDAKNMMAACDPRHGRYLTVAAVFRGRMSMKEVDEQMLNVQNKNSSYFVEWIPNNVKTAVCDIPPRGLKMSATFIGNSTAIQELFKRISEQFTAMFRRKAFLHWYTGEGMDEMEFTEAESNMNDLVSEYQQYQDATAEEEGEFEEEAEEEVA
UniProt P30044, sequence (P30044 whole entry): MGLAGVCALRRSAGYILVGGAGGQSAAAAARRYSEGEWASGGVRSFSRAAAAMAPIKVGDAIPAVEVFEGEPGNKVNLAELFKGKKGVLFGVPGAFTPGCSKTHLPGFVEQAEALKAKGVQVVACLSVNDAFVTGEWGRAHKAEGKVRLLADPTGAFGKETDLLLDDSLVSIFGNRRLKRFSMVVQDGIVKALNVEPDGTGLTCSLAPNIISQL

| Target | lysine labeling ratio R10:1 |
| --- | --- |
| CCT4 (lysine site: K42) (UniProt P50991) | 4.65 |
| XRCC5 (lysine site: K481) (UniProt P13010) | 1.45 (active) |
| NUCB2 (lysine site: K84) (UniProt P80303) | 1.63 (active) |
| SEMA3C (lysine site: K163) (UniProt Q99985) | 3.6 |
| HSPA9 (lysine site: K206) (UniProt P38646) | 2.48 |
| UniProt P04626 (lysine site: K200) | 6.23 |
| ASPH (lysine site: K609) (UniProt Q12797) | 1.47 (active) |
| PTPRB (lysine site: K718) (UniProt P23467) | 1.5 (active) |
| UniProt P62913 (lysine site: K178) | 3.2 |
| SQSTM1 (lysine site: K13) (UniProt Q13501) | 7.96 |
| FN1 (lysine site: K116) (UniProt P02751) | 5.35 |
| LDLR (lysine site: K596) (UniProt P01130) | 1.28 (active) |
| FAT1 (lysine site: K2553) (UniProt Q14517) | 2.67 |
| ITGB1 (lysine site: K107) (UniProt P05556) | 1.41 (active) |
| EPHB2 (lysine site: K158) (UniProt P29323) | 2.25 |
| HMGN2 (lysine site: K16) (UniProt P05204) | 1.78 (active) |
| UniProt Q15149 (lysine site: K581) | 3.7 |
| FN1 (lysine site: K1623) (UniProt P02751) | 1.34 (active) |
| MSN (lysine site: K360) (UniProt P26038) | 2.83 |
| ITGAV (lysine site: K446) (UniProt P06756) | 2.59 |
| VDAC1 (lysine site: K201) (UniProt P21796) | 3.77 |
| GAS1 (lysine site: K140) (UniProt P54826) | 3.54 |
| CTNNA1 (lysine site: K16) (UniProt P35221) | 3.72 |
| PA2G4 (lysine site: K376) (UniProt Q9UQ80) | 1.5 (active) |
| GGT1 (lysine site: K181) (UniProt P19440) | 1.46 (active) |
| UniProt P23352 (lysine site: K285) | 3.04 |

| Target | lysine labeling ratio R10:1 |
| --- | --- |
| HNRNPU (lysine site: K609) (UniProt Q00839) | 1.53 (active) |
| UniProt Q6NZI2 (lysine site: K260) | 4.28 |
| PTGES2 (lysine site: K233) (UniProt Q9H7Z7) | 2.07 |
| MICA (lysine site: K94) (UniProt Q29983) | 2.63 |
| KRT18 (lysine site: K187) (UniProt P05783) | 3.47 |
| MELTF (lysine site: K544) (UniProt P08582) | 2.25 |
| ITGA1 (lysine site: K1046) (UniProt P56199) | 0.547 (active) |
| AK2 (lysine site: K147) (UniProt P54819) | 6.91 |
| TFRC (lysine site: K95) (UniProt P02786) | 4.27 |
| CCT4 (lysine site: K531) (UniProt P50991) | 3.03 |
| FLNB (lysine site: K1241) (UniProt O75369) | 1.42 (active) |
| EEF1G (lysine site: K434) (UniProt P26641) | 3.73 |
| CDH2 (lysine site: K448) (UniProt P19022) | 3.81 |
| UniProt Q14574 (lysine site: K381) | 1.61 (active) |
| HSPA8 (lysine site: K531) (UniProt P11142) | 3.46 |
| ROR2 (lysine site: K113) (UniProt Q01974) | 6.49 |
| UniProt P62805 (lysine site: K32) | 7.5 |
| RAB2A (lysine site: K131) (UniProt P61019) | 1.7 (active) |
| UniProt P01893 (lysine site: K210) | 2.51 |
| CSPG4 (lysine site: K465) (UniProt Q6UVK1) | 1.56 (active) |
| PRDX5 (lysine site: K142) (UniProt P30044) | 1.62 (active) |
| ICAM1 (lysine site: K67) (UniProt P05362) | 1.69 (active) |
| EDIL3 (lysine site: K429) (UniProt O43854) | 1.21 (active) |
| UniProt O15354 (lysine site: K405) | 1.9 (active) |
| FAT4 (lysine site: K2221) (UniProt Q6V0I7) | 4.75 |
| UniProt P68366 (lysine site: K112) | 2.82 |

| Target | lysine labeling ratio R10:1 |
| --- | --- |
| UniProt P09758 (lysine site: K231) | 4.22 |
| ICAM1 (lysine site: K469) (UniProt P05362) | 4.19 |
| UniProt Q9NYQ6 (lysine site: K316) | 3.81 |
| PIEZO1 (lysine site: K113) (UniProt Q92508) | 4.13 |
| EZR (lysine site: K438) (UniProt P15311) | 3.51 |
| UniProt Q29980 (lysine site: K196) | 4.62 |
| UniProt Q9H336 (lysine site: K468) | 1.33 (active) |
| UniProt P68371 (lysine site: K58) | 2.53 |
| CLTA (lysine site: K242) (UniProt P09496) | 5.68 |
| ITGA2 (lysine site: K718) (UniProt P17301) | 2.51 |
| TLN1 (lysine site: K1221) (UniProt Q9Y490) | 1.89 (active) |
| LMO7 (lysine site: K794) (UniProt Q8WWI1) | 2.02 |
| UniProt Q16363 (lysine site: K1723) | 2.13 |
| UniProt P55072 (lysine site: K236) | 2.76 |
| IGSF8 (lysine site: K194) (UniProt Q969P0) | 1 (active) |
| PSMB4 (lysine site: K201) (UniProt P28070) | 3.87 |
| HNRNPU (lysine site: K31) (UniProt Q00839) | 1.72 (active) |
| MAP4 (lysine site: K959) (UniProt P27816) | 3.23 |
| ACSL3 (lysine site: K422) (UniProt O95573) | 1.49 (active) |
| SLC12A7 (lysine site: K393) (UniProt Q9Y666) | 3.46 |
| SPTBN1 (lysine site: K832) (UniProt Q01082) | 2.42 |
| CNP (lysine site: K402) (UniProt P09543) | 2.29 |
| RPSA (lysine site: K52) (UniProt P08865) | 1.63 (active) |
| UniProt O60462 (lysine site: K755) | 2.55 |
| HNRNPA2B1 (lysine site: K120) (UniProt P22626) | 5.33 |
| DDX5 (lysine site: K264) (UniProt P17844) | 7.01 |

| Target | lysine labeling ratio R10:1 |
| --- | --- |
| Q95604 (lysine site: K210) (UniProt P10321) | 6.33 |
| SMC2 (lysine site: K963) (UniProt O95347) | 2.26 |
| MYH9 (lysine site: K1724) (UniProt P35579) | 1.66 (active) |
| UniProt Q9BS26 (lysine site: K130) | 2.57 |
| CPM (lysine site: K135) (UniProt P14384) | 0.991 (active) |
| LMO7 (lysine site: K305) (UniProt Q8WWI1) | 3.84 |
| DYNC1H1 (lysine site: K2286) (UniProt Q14204) | 1.93 (active) |
| LNPEP (lysine site: K923) (UniProt Q9UIQ6) | 5.14 |
| GPI (lysine site: K366) (UniProt P06744) | 2.81 |
| CD109 (lysine site: K491) (UniProt Q6YHK3) | 2.99 |
| UniProt Q9BZM4 (lysine site: K192) | 1.43 (active) |
| CFL1 (lysine site: K144) (UniProt P23528) | 3.15 |
| CTTN (lysine site: K184) (UniProt Q14247) | 1.5 (active) |
| UniProt Q5XKE5 (lysine site: K350) | 4.43 |
| HBA1 (lysine site: K17) (UniProt P69905) | 3.74 |
| PSMD7 (lysine site: K180) (UniProt P51665) | 2.86 |
| TSPAN3 (lysine site: K110) (UniProt O60637) | 4.07 |
| SPTBN2 (lysine site: K1909) (UniProt O15020) | 1.63 (active) |
| GPC1 (lysine site: K461) (UniProt P35052) | 1.89 (active) |
| EPRS (lysine site: K666) (UniProt P07814) | 0.985 (active) |
| HNRNPU (lysine site: K343) (UniProt Q00839) | 3.69 |
| CCT8 (lysine site: K318) (UniProt P50990) | 2.44 |
| IQGAP1 (lysine site: K368) (UniProt P46940) | 3.38 |
| GPI (lysine site: K447) (UniProt P06744) | 2.73 |
